# This is a sample that favours compounds with a hit; in the whole collection about 3.1% have one here.
# Tau fluor cs: counter-screen for tau fibril formation inhibitors; tau K18 P301L Alexa594 fluorescence, heparin fibrillization; Potency, µM (top dose mostly 57.7 µM), inactives show at the top dose activity change, negative = decrease; 0.93% of 280,000 active; note: nearly all actives have a fitted effect of over 55% in size
#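 Human tau K18 P301L (15 uM unlabeled, 0.24 uM Alexa 594-labeled) in 100 mM sodium acetate pH 7 with 20 uM heparin, 6 hr at 37 C. ThT 30 uM added, 1 hr ambient; Alexa 594 FP and total fluorescence read at 555/632 nm.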
# Tau fibril FP: blocks human tau fibril formation measured by polarization | 0.39% of 280,000 active | P10636 | K18 P301L tau heparin fibrillization, Alexa594 FP, 6 h | Potency, µM (series often up to 57.7 µM), for the others: at the top dose activity, negative = inhibition, most hits filed as inhibitors; note: nearly all actives have a fitted effect of over 55% in size
# Target sequence (P10636 561-689 P618L limits assumed): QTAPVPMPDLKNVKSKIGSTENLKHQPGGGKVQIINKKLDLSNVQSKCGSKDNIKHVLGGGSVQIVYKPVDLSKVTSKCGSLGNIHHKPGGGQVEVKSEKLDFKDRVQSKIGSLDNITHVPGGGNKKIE
#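 Quantitative HTS format: compounds meet 15 uM recombinant K18 P301L tau and Alexa 594-tau tracer in 100 mM sodium acetate pH 7; 20 uM heparin triggers fibrillization at 37 C over 6 hr; FP gives the signal.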
# TR SRC2 fluor cs: counter-screen for TRb-SRC2 inhibitors: fluorescence interference; TRb/SRC2 Texas Red total fluorescence interference; 0.29% of 280,000 active; Potency, µM (doses to about 106 µM), without a hit: at the top dose fluorescence change, negative = quenching; active = well fitted curve in either direction with a large enough effect; inconclusive = small, poorly fitted or top-dose-only effect
#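 Human TRb ligand-binding domain at 0.6 uM with 20 nM Texas Red SRC2 peptide in Tris buffer containing 1 uM T3 and 5% DMSO, incubated with compound 5 h at ambient temperature. Total fluorescence (555/632 nm) calculated as parallel + 2 × perpendicular.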
# Tau ThT inhib: blocks human tau fibril formation measured by thioflavin T. P10636. recombinant tau K18 P301L (four-repeat tau fragment), heparin-induced fibrillization, ThT fluorescence. Potency, µM (titrated, usually from 57.4 µM), inactives show top-dose activity, negative = inhibition, hits mostly inhibitors. 2.1% of 270,000 active. AID 1460; note: nearly all actives have a fitted effect of over 55% in size
#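 Aggregation was driven by heparin (20 uM final) acting on recombinant tau […] bearing P301L in 100 mM sodium acetate pH 7; fibrils were detected with Thioflavin T.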
# TRb-SRC2 inh: disrupts binding of human TR beta to SRC2. TRbeta-SRC2 peptide binding, fluorescence polarization; receptor liganded with 1 µM T3. Potency, µM (titrated, usually from 106 µM), for inactives: top-dose activity change, negative = inhibition, usual class: inhibitors. P10828. 0.065% of 280,000 active;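 note: plate controls were bound peptide for no effect and peptide without receptor for full effect; nearly all actives have a fitted effect of over 50% in size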
#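 Fluorescence polarization of 20 nM Texas Red SRC2 peptide (20-aa NR interaction domain) bound to 0.6 uM human TRb ligand-binding domain, with 1 uM T3, after 5 hr at ambient temperature; inhibition seen as decreased polarization.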
# * = called active by the depositor; ? = inconclusive; nt = no result shown; [ ] = dose if it differs, or a comment. Unless noted, calls come from the whole dose curve; as a rule, active = well fitted curve in the direction sought with a large enough effect; inconclusive = small, poorly fitted or top-dose-only effect, or another doubt; inactive = no such curve, though single readings can be large; an effect the other way counts as inactive or inconclusive. Unless noted, % is set by controls: 0 for no effect and ±100 for the full control effect; potency is the fitted concentration of half-maximal effect.
SMILES,Tau fluor cs,Tau fibril FP,TR SRC2 fluor cs,Tau ThT inhib,TRb-SRC2 inh
O=C(NNc1ccc(C(F)(F)F)cc1[N+](=O)[O-])c1ccc(NS(=O)(=O)c2ccc(F)cc2)cc1,11.2µM*[quencher],?,-0.4%,14.1µM*,6.1%
Cc1[nH]c2ccccc2c1C1(O)C(=O)N(Cc2ccccc2)c2ccc(Br)cc21 (stereo unspecified),11.2µM*[quencher],2.2%,-5.9%,?,9.0%
CC(C)(C)NC(=O)C(c1cccnc1)N(C(=O)c1ccc(Cl)nc1)C1CCCC1 (stereo unspecified),-37.2%,-64.5%,-2.0%[53 µM],12.6µM*,-10.3%[53 µM]
COC(=O)C1=C(C(=O)OC)[C@@H]2N(Cc3ccccc3)c3ccccc3[C@@]23C[C@@H](C(=O)OC)N(S(=O)(=O)c2ccc(Br)cc2)C3=N1,4.1%[11.6 µM],4.1%[11.6 µM],-0.2%[11.2 µM],6.3%[11.5 µM],8.5%[11.2 µM]
Cc1cc(N2CCOCC2)nc2ccc(NC(=S)NCc3ccc4c(c3)OCO4)cc12,14.1µM*[quencher],?,-1.2%,?,6.1%
CCOC(=O)C1=C(CN2CCCCC2)NC(=O)NC1c1ccc(C)cc1 (stereo unspecified),-5.8%,-2.4%,-0.1%,-4.9%,-13.1%
N#C/C(=C\c1cccnc1)c1nc2c(s1)CCCC2,-0.7%,5.3%,-8.4%,-16.8%,-6.1%
CN(C)c1ccc(/C=N/N2CCN(c3ccccn3)CC2)cc1,-27.1%,5.3%,-3.9%,1.78µM*,-7.4%
Cc1ccc(-n2nc(C(=O)N3CCN(c4cccc(C(F)(F)F)c4)CC3)c3c4ccccc4n(C)c3c2=O)cc1,-4.1%,-12.7%,-1.5%,6.2%,10.0%
c1ccc2ncccc2c1,nt,nt,-2.4%,nt,3.4%
COc1cc2c(cc1OC)CC(=O)N(C)CC2,8.9%,2.1%,-3.0%,5.6%,-2.4%
C[n+]1cc2c3c(ccc2c2ccc4cc5c(cc4c21)OCO5)OCO3,17.8µM*[quencher],?,-3.4%,28.2µM*,0.4%
CCOc1ccc(/C=N/N(C)c2ccccc2)cc1OC,?,?,-2.6%,7.94µM*,-3.8%
Cc1cccc(OCC(=O)Nc2ccc3nc(Nc4cccc(C(F)(F)F)c4)cc(C)c3c2)c1,?,-10.3%,?,-9.1%,-2.2%
CSC1=NC2(CCN(C(=O)NC3CCCCC3)CC2)N=C1c1ccc(C)c(C)c1,-0.6%,-5.6%,-4.5%,-9.9%,1.4%
CC1=NOC(=O)/C1=C\c1ccc(-c2ccc(Br)cc2)o1,-29.9%,2.4%,-4.6%,28.2µM*,-2.9%
O=C(Nc1ccc(N2CCCCC2)c(Cl)c1)c1ccc2c(c1)OCCO2,14.1µM*[quencher],12.2%,-0.3%,?,-2.2%
C=CCn1c(Cc2cccs2)nnc1SCC(=O)c1cccc(Br)c1,-0.9%,-1.8%,3.3%,-8.0%,-2.3%
COC(=O)c1c(Cl)c2n3ccccc3c(C)c(-c3ccccc3)c-2c1C(=O)OC,?,?,9.4%,7.94µM*,-8.6%
O=C1C=C(Nc2ccccc2)c2ccccc2C1=O,-19.1%,-14.2%,-2.4%,?,-13.7%
COc1cccc(NC(=O)c2oc3ccccc3c2NC(=O)C23CC4CC(CC(C4)C2)C3)c1,-24.4%,?,-2.2%,5.8%,-1.4%
Oc1ccc(/C=C/c2cc(O)cc(O)c2)cc1,?,?,?,10µM*,2.5%
Cc1ccccc1/C=N/Nc1nc2ccccc2[nH]1,?,5.1%,-4.2%,?,11.1%
O=C(Nc1ccc(OC(F)F)c(Cl)c1)Nc1ccc2c(c1)OCO2,5.01µM*[quencher],12.8%,-3.0%,?,-8.1%
CC1CC(CC(=O)NNc2nc(-c3ccccc3)cs2)C(=O)O1 (stereo unspecified),-7.7%,0.7%,-1.6%,-14.0%,3.7%
CCOC(=O)CSc1c(-c2ccc(Cl)cc2)[nH]c2ccccc12,11.2µM*[quencher],?,-1.0%,-1.6%,-0.1%
O=C1NC(=O)c2c1c(-c1ccccc1)cc1[nH]c3ccc(O)cc3c21,nt,nt,-25.2%,nt,8.5%
CCN(CC)c1ccc(/C=C(\C#N)c2nc(-c3cccs3)c(NC(C)=O)s2)cc1,6.31µM*[quencher],?,?,?,?
CC(=O)c1ccc(N2CCC(c3cc(-c4ccc(Cl)cc4)n[nH]3)CC2)c([N+](=O)[O-])c1,?,?,-1.8%,4.47µM*,6.5%
COC(=O)C1=C(C(=O)OC)SC(=C2C(=S)C(C)(C)N(C(=O)C3CC3)c3ccccc32)S1,?,?,-5.6%,2.51µM*,2.9%

# Screening results from PubChem.
